# Source: PubChem BioAssay (National Center for Advancing Translational Sciences (NCATS))
# DT40 TDP1 CPT – qHTS for Inhibitors of human tyrosyl-DNA phosphodiesterase 1 (TDP1): qHTS in cells in presence of CPT. Potency, µM (doses to about 46.2 µM), without a hit: at the top dose activity change, negative = growth inhibition, hits mostly inhibitors. AID 686979, 2013. chicken DT40 Tdp1-/-;hTDP1 cells + 20 nM CPT, ATP luminescence, 48 h. 420,000 compounds, 12% hits; note: potency is the fitted concentration of half-maximal effect; % is set by controls: 0 for no effect and ±100 for the full control effect; nearly all actives have a fitted effect of over 55% in size
#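 Chicken DT40 Tdp1-/- cells stably complemented with human TDP1 were seeded at 400 cells/well in medium containing 20 nM camptothecin, exposed to pin-transferred compounds, and grown at 37 °C for at least 48 hr. Viability was read as ATP luminescence.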
# HepG2 viability – qHTS for Inhibitors of TGF-b: Cytotox Counterscreen; HepG2 CAGA-GFP viability, ATP luminescence, 18 h; Potency, µM (doses to about 46.1 µM), inactives show at the highest dose activity change, negative = cytotoxicity, actives largely listed as cytotoxic; 410,000 compounds, 0.76% hits; note: potency is the fitted concentration of half-maximal effect
#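 HepG2 CAGA-GFP cells (1000/well, DMEM with 1% FBS) received compound, then TGF-beta at 500 pg/mL final, and were incubated 18 hours at 37 degrees C. Viability was read by CellTiter-Glo luminescence. Media-only wells were set as complete cell-killing and DMSO as no toxicity.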
# S-ASM inh – Inhibitors of Secretory Acid Sphingomyelinase (S-ASM): qHTS | Sphingomyelin phosphodiesterase (Homo sapiens), P17405 | placental ASM, HMU-PC fluorogenic substrate, 60 min | Potency, µM (titrated, usually from 57.5 µM), for inactives: top-dose activity change, negative = inhibition, most hits filed as inhibitors | 340,000 compounds, 0.006% hits; note: potency is the fitted concentration of half-maximal effect
# Target sequence (P17405 47-631 limits assumed): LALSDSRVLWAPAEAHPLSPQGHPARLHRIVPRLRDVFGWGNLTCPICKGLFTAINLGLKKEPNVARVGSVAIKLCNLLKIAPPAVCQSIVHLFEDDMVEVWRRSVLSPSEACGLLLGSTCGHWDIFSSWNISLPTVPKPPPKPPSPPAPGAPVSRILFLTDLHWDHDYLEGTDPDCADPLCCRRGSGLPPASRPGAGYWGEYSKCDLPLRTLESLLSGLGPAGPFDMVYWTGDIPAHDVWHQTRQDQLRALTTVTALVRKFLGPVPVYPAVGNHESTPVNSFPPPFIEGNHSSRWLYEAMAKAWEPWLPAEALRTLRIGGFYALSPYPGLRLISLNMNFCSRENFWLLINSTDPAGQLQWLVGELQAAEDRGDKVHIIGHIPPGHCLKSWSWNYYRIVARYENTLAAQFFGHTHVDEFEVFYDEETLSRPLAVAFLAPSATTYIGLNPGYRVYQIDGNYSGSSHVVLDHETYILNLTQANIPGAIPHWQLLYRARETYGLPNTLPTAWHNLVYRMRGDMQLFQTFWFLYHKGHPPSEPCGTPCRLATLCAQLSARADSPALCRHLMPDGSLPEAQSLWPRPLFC
#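 Human placenta-derived ASM preincubated with compound 10 min at room temperature, then reacted with 9 uM (final) fluorogenic HMU-PC substrate for 60 min at 37 C. Stop solution raises pH to 10; fluorescence read at Ex 386/Em 447 nm.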
# TGFb SMAD3 inh – qHTS for Inhibitors of TGF-b. HepG2 CAGA-GFP TGF-b/SMAD3 reporter, GFP fluorescence, 18 h; TGF-beta stimulated, 500 pg/mL final. Potency, µM (titrated, usually from 46.1 µM), inactives show at the top dose activity, negative = inhibition, actives largely listed as inhibitors. 410,000 compounds, 1.2% hits; note: potency is the fitted concentration of half-maximal effect; % is set by controls: 0 for no effect and ±100 for the full control effect; nearly all actives have a fitted effect of over 65% in size
#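 Smad-responsive CAGA-GFP expression was quantified in HEPG2 cells exposed to compounds and 500 pg/mL final TGF-beta for 18 h at 37 degrees C; unstimulated wells defined full inhibition.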
# IL-1B inflam inh – qHTS for Inhibitors of Inflammasome Signaling: IL-1-beta AlphaLISA Primary Screen | activity change, % at 57.5 µM | 360,000 compounds, 4.7% hits | THP-1 LPS/ATP IL-1B secretion, AlphaLISA, 16 h; active compounds read low; in the data active = activity change below about -50%; inconclusive = mostly about -30% to -49%; note: % is set by controls: 0 for no effect and ±100 for the full control effect
#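 THP-1 cells pretreated 1 hr with compounds (up to 57.5 uM final), then stimulated with LPS (250 ng/mL final) plus ATP (1.25 mM final); secreted IL-1B measured by AlphaLISA after 16 hr, decreased signal indicating inhibition.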
# TDP1 cell noCPT – qHTS for Inhibitors of human tyrosyl-DNA phosphodiesterase 1 (TDP1): qHTS in cells in absence of CPT | AID 686978, 2013 | DT40 Tdp1-/- hTDP1 cells, no CPT, ATP luminescence, 48 h | 420,000 compounds, 15% hits | Potency, µM (titrated, usually from 46.2 µM), for inactives: at the highest dose activity change, negative = growth inhibition, usual class: inhibitors; note: potency is the fitted concentration of half-maximal effect; % is set by controls: 0 for no effect and ±100 for the full control effect; nearly all actives have a fitted effect of over 55% in size
#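 A cellular qHTS used chicken DT40 cells lacking endogenous Tdp1 but carrying stably transfected human TDP1. Compounds were applied without camptothecin, and cell growth kinetics were judged by ATP-dependent luminescence after ≥48 hr.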
# * marks the source's active call; other numbers are inactive results; i = inactive; u = inconclusive; x = no result given. An excerpt weighted towards active compounds, which were near 19% of everything screened. Unless noted, calls come from the whole dose curve; as a rule, active = well fitted curve in the direction sought with a large enough effect; inconclusive = small, poorly fitted or top-dose-only effect, or another doubt; inactive = no such curve, though single readings can be large; an effect the other way counts as inactive or inconclusive.
SMILES,DT40 TDP1 CPT,HepG2 viability,S-ASM inh,TGFb SMAD3 inh,IL-1B inflam inh,TDP1 cell noCPT
COc1ccccc1NC(=O)c1sc2nc(C)c(C(=O)Nc3ccc(C)cc3C)c(-c3ccc(C)o3)c2c1N,u,-9.2%,x,-0.4%,x,u
COC(=O)c1ccc2nc(-c3ccc(C)cc3)c(Cc3ccc(C)cc3)n2c1,u,x,x,x,36.9,16.4µM*
CN(C)CCNC(=O)c1ccc2c(=O)n(Cc3ccc(Cl)cc3)c(=S)[nH]c2c1,20.6µM*,-77.3%,-9.4%,u,-63.0*,29.1µM*
COc1ccc(CCN(C)C(=O)COc2ccc(C(=O)c3ccccc3)cc2)cc1OC,u,-7.7%,x,-8.8%,-0.9,u
C[C@H]1C(=O)N(S(=O)(=O)c2ccc([N+](=O)[O-])cc2)[C@H]1c1ccc(F)cc1,x,4.6%,x,0.7%,x,x
N#Cc1ccc(NC(=O)Cn2cnc([N+](=O)[O-])c2)cc1,-27.2%,0.6%,0.5%,5.2%,34.0,9.6%
COC(=O)C1(C(=O)OC)C[C@H](c2ccc(OC)cc2)N(Cc2ccccc2OC)[C@@H]1c1ccc(OC)cc1,u,x,x,x,u,20.6µM*
CC(C)(C)NC(=O)NC(=O)CN1CCN(c2cccc(Cl)c2)CC1,u,-43.3%,-0.3%,-20.3%,-17.9,u
COc1ccc(C(=O)Nc2nc3nc(C)c(Cc4ccccc4)c(=O)n3[nH]2)cc1OC,-4.8%,-0.1%,x,-0.9%,x,-5.7%
Clc1ccc(CN(CC2CCCO2)C(c2cccs2)c2nnnn2C2CCCC2)cc1 (stereo not drawn),7.31µM*,-28.9%,-3.2%,0.0%,-21.7,6.51µM*
Cc1noc(C)c1CSc1nnc(-c2ccccc2F)n1CCc1ccccc1,18.4µM*,-15.7%,2.3%,-12.4%,0.0,u
Cc1ccc(S(=O)(=O)c2cn(Cc3ccc(F)cc3)c3cc(N4CCCC4)c(F)cc3c2=O)cc1,u,-0.5%,x,2.8%,x,u
CC(C)(O)C#Cc1ccc(CNC[C@H]2O[C@@H](n3cnc(C(N)=O)n3)[C@H](O)[C@@H]2O)s1,2.8%,5.2%,5.3%,-1.5%,3.9,-13.1%
Cc1ccc2cc(/C=N/NC(=O)c3ccc(F)cc3)c(Cl)nc2c1,10.3%,3.1%,-0.8%,14.8%,0.6,-11.7%
Cc1cc(Br)cn2c(Cc3ccsc3)c(-c3ccc(F)cc3)nc12,-23.7%,-28.4%,x,-21.5%,74.0,14.6µM*
Cn1c(=O)c2c(nc(N3CCOCC3)n2Cc2ccccc2)n(C)c1=O,u,-2.1%,x,-0.8%,x,25.9µM*
CCc1nc2ccccc2n2c(-c3ccc(C)cc3)c3c(=O)n(C)c(=O)n(C)c3c12,u,3.0%,x,-18.9%,x,u
NS(=O)(=O)c1cccc(-n2cnnn2)c1,-9.4%,16.1%,-0.8%,5.9%,12.4,4.8%
O=C1CSC(=S)N1N=Cc1ccc(Cl)cc1Cl,u,-3.8%,1.4%,1.3%,9.8,20.6µM*
Cc1ccccc1-c1nc2ccccc2c(=O)o1,u,-27.5%,x,-7.1%,55.6,16.4µM*
COc1ccccc1N(C)S(=O)(=O)c1ccc(C(=O)Nc2cccc(Br)c2)cc1,u,-7.6%,-4.3%,-20.3%,-59.9*,16.4µM*
CC(=O)Nc1cc(-c2cccc(NS(C)(=O)=O)c2)cn2c(-c3ccc(F)c(Cl)c3)cnc12,u,-25.8%,x,u,x,23.1µM*
NS(=O)(=O)c1ccc(N2N=C(c3ccccc3)CC2c2cccc(F)c2)cc1 (stereo not drawn),u,-83.2%,i,u,u,-23.1%
CC1C(=O)N(Cc2cn(CCC3OCCCO3)nn2)CCS(=O)(=O)N1Cc1ccc(-c2ccccc2)cc1 (stereo not drawn),u,-31.7%,x,-13.2%,-10.9,16.4µM*
O=C(O)c1nn(CCOc2ccc(Br)cc2)c(=O)c2ccccc12,-2.4%,-5.6%,u,8.8%,29.9,1.1%
SMILES,DT40 TDP1 CPT,HepG2 viability,S-ASM inh,TGFb SMAD3 inh,IL-1B inflam inh,TDP1 cell noCPT
CCOC(=O)c1ccc(NC2=CC(=O)C(=O)c3ccccc32)cc1,23.1µM*,-21.9%,-10.1%,u,9.2,23.1µM*
O=C(C[N+]12CN3CN(CN(C3)C1)C2)c1ccc(O)c(O)c1,10µM*,-20.6%,x,8.7%,x,u
CSc1nc(N(C)NC(=O)c2ccc(F)cc2)c2ccccc2n1,0.581µM*,4.3%,3.9%,u,74.7,0.731µM*
O=C(NCc1ccc(Cl)cc1)c1ncn[nH]1,3.7%,0.0%,-0.6%,14.4%,-1.9,10.3%
COc1cc(-c2cc(C(=O)NCc3ccco3)c3ccccc3n2)cc(OC)c1OC,u,-43.7%,-1.3%,-26.3%,-15.2,2.59µM*
CC(c1nnnn1C1CCCCC1)N(Cc1ccccc1)Cc1cccnc1 (stereo not drawn),u,-15.2%,-2.3%,-9.7%,4.8,u
O=C(Nc1ncccc1O)c1ccc(Oc2ccccc2)cc1,u,-40.7%,0.6%,-4.9%,15.8,u
Cc1cccc(NC(=O)COc2cccc3c(=O)n(C)ccc23)c1C,23.1µM*,0.8%,x,0.6%,x,18.4µM*
CC(C)C[C@@H](CN1CCC[C@H]1CN1C(=O)C(=O)NC[C@@H]1Cc1ccccc1)N1C[C@H](Cc2ccccc2)N(CCc2ccccc2)C(=O)C1=O,23.1µM*,x,x,x,-77.4*,u
COc1cc2nc(SCC(=O)NCCc3ccccc3)n(Cc3ccco3)c(=O)c2cc1OC,-15.7%,-17.4%,-2.5%,2.5%,-1.9,-5.5%
O=C(CCc1ccccc1)N=C1SC2CS(=O)(=O)CC2N1c1ccccc1F (stereo not drawn),-17.5%,-6.6%,3.0%,-15.7%,-1.4,-1.8%
CC(=O)Nc1cccc(OCCCNC(=O)c2cccc3ccccc23)c1,-11.7%,22.4%,38.6%,-7.1%,32.3,u
